Screening data from PubChem.
In the library only some 3% were active in any assay of this set; here they are far more common.
SENP7 block = blocks the human protease SENP7; Q9BQF6; recombinant SENP7, Z-RLRGG-aminoluciferin luminescence, 40 min; inhibition, % at 5 µM; 330,000 tested, 1.5% active; AID 434973;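 active means inhibition above about 50% at the single test dose, limit read from the data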;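 further: plate controls were DMSO with enzyme for no effect and no enzyme buffer wells for full effect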
Target sequence (Q9BQF6 706-1050 limits assumed): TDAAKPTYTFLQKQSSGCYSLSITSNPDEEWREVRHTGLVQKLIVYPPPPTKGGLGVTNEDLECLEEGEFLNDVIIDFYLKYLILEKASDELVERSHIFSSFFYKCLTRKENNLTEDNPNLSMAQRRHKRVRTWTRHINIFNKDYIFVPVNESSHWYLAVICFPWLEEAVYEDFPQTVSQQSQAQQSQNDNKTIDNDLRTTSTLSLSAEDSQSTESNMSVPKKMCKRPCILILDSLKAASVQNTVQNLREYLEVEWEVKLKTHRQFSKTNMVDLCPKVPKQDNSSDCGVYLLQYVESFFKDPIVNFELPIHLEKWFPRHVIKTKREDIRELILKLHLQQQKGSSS
PPC-1+TRAIL kill = kills PPC-1 cancer cells in the presence of TRAIL; cell killing (% activity), % at 4 µM or 5 µM; 220,000 tested, 0.41% active; PPC-1 cells + TRAIL, ATPLite viability luminescence;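 active means cell killing above 50% in the first pass at 4 µM, then a duplicate retest at 5 µM averaging 50% or more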;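 further: plate controls were cells with TRAIL plus DMSO for no effect and medium-only wells lacking cells for full effect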
SENP8 block-1 = inhibitors of human SENP8 protease; 360,000 tested, 0.64% active; recombinant SENP8, Nedd8 substrate fluorescence; inhibition, % at 20 µM; AID 602440; in the data active means inhibition mostly above about 40%, no sharp cut-off; inactive means mostly below about 27%
Target sequence (Q96LD8 whole entry, looked up): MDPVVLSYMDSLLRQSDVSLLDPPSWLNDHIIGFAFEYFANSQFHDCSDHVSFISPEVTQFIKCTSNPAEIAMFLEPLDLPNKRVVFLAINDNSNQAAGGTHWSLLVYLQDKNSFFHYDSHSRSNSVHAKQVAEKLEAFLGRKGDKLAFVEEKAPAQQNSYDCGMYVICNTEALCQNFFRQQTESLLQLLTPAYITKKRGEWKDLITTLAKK
SENP6 block = inhibitors of human SENP6 protease. Q9GZR1. Recombinant SENP6 catalytic domain, aminoluciferin luminescence. inhibition, % at 10 µM. 330,000 tested, 1.8% active;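 active means inhibition above about 50% at the single tested dose, limit read from the data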;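 further: plate controls were DMSO wells with enzyme for no effect and DMSO wells lacking enzyme for full effect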
SENP8 block-2 = inhibitors of human SENP8 protease; 330,000 tested, 1.2% active; Q96LD8; purified SENP8, Z-RLRGG-aminoluciferin cleavage, luminescence; inhibition, % at 10 µM; in the data active means inhibition above about 50%
TRAIL sens C8 = sensitizes caspase-8 expressing cells to TRAIL. NB7+C8 cells + TRAIL, ATPlite viability luminescence. inhibition (viability loss, TRAIL sensitization), % at 10 µM. 360,000 tested, 1% active;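 active means compounds causing at least 50% loss of cell viability in the single-dose screen, relative to plate controls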
SENP8 confirm = confirmation of human SENP8 protease inhibitors | inhibition, % at 12.5 µM | shares compounds with SENP7 block | 6,200 tested, 40% active | Recombinant SENP8, Z-RLRGG-aminoluciferin luminescence, 60 min;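 active means mean inhibition across replicates above about 50%, limit read from the data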
SENP6 confirm = confirmation of human SENP6 protease inhibitors; recombinant SENP6, Z-RLRGG-aminoluciferin luminescence; 6,200 tested, 58% active; inhibition, % at 12.5 µM; shares compounds with SENP7 block
SENP7 confirm = human SENP7 inhibition, confirmed | 6,200 tested, 69% active | recombinant SENP7, Z-RLRGG-aminoluciferin luminescence, 40 min | inhibition, % at 12.5 µM | AID 488917 | shares compounds with SENP7 block
Casp3 select = caspase-3 inhibition (SENP selectivity assay); inhibition, % at 12.5 µM; 6,200 tested, 60% active; shares compounds with SENP7 block; purified caspase-3, Z-DEVD-aminoluciferin luminescence, 60 min; AID 488918;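 active means mean inhibition above about 50%, limit read from the data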;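 further: plate controls were enzyme with DMSO for no effect and wells without caspase-3 for full effect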
Target sequence (P42574 28-227 limits assumed): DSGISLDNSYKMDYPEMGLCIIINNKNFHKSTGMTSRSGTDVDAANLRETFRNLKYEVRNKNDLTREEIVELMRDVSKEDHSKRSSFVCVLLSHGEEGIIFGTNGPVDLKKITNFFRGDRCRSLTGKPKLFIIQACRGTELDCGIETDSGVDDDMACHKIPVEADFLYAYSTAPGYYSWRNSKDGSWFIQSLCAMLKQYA
Luc interf = luminescence interference (SENP counter-screen); shares compounds with SENP7 block; Pre-incubated SENP8/Z-RLRGG-aminoluciferin, luciferase luminescence interference; inhibition, % at 12.5 µM; 6,200 tested, 39% active;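 active means mean inhibition above about 50% when retested at one dose, limit read from the data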;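 further: plate controls were DMSO wells with completed reaction for no effect and substrate without enzyme for full effect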
Starred values were filed as active, the others as inactive; i = inactive; . = not tested or not shown.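 How the source made its calls, unless noted: active means mean inhibition above about 50% in the one-dose retest (limit read from the data); inactive means the rest.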

SMILES | SENP7 block | PPC-1+TRAIL kill | SENP8 block-1 | SENP6 block | SENP8 block-2 | TRAIL sens C8 | SENP8 confirm | SENP6 confirm | SENP7 confirm | Casp3 select | Luc interf
CN(C)S(=O)(=O)c1ccc(N2CCCC2)c(C(=O)N2CCN(S(=O)(=O)c3ccccc3F)CC2)c1 | -0.7 | . | 16.6 | -3.5 | -10.8 | 9.9 | . | . | . | . | .
CCN1C(=O)[C@@H]2[C@@H](c3ccc(-c4ccc(F)cc4)cc3)N3CCCC[C@@]3(C(=O)OC)[C@@H]2C1=O | -5.2 | . | 26.5 | -8.5 | 4.2 | 18.7 | . | . | . | . | .
Cc1cc(C)cc(-c2nc(-c3ccncc3)no2)c1 | 60.6* | -9.3 | 5.1 | 74.0* | 66.3* | 17.9 | 31.4 | 26.7 | 20.8 | 50.4* | 15.8
O=C(Nc1ccc2c(c1)OCCO2)c1ccc(Br)cc1 | 61.5* | . | -6.7 | 70.9* | 58.8* | 51.7* | 70.9* | 69.6* | 90.4* | 67.8* | 49.9
COc1cccc(NC(=O)Nc2ccccc2C(N)=O)c1 | 82.0* | -1.6 | -45.7 | 73.9* | 60.9* | 2.7 | 70.3* | 67.9* | 90.1* | 85.4* | 76.8*
CN(Cc1ccccc1)C(=O)c1cccc(NC(=O)Cc2ccc(NC(=O)C3CCN(C(=O)C4CC4)CC3)cc2)c1 | . | . | 1.4 | . | . | 9.2 | . | . | . | . | .
CCCn1c(O)c(N=Nc2ccc3ccccc3n2)c2ccccc21 | 92.8* | -1.5 | 24.7 | 95.3* | 85.2* | 28.2 | 41.6 | 57.4* | 61.2* | 70.2* | 0.3
Cc1ccc(C(=O)NCC(=O)Nc2ccc3c(c2)CCC3)cc1 | -2.9 | . | 3.7 | -6.8 | -21.8 | -8.1 | . | . | . | . | .
O=C(Nc1sc2c(c1C(=O)O)CCC2)c1ccccc1Cl | -1.3 | . | -29.3 | 16.9 | -13.0 | -7.2 | . | . | . | . | .
Oc1ccc(-c2csc(Nc3ccccn3)n2)cc1 | 62.2* | . | 2.0 | 84.9* | 81.6* | 11.9 | 91.2* | 87.2* | 94.9* | 54.3* | 87.8*
CC(/C=N/NC(=O)c1cccc(F)c1)=C\c1ccccc1 | 78.9* | . | -2.9 | 83.0* | 67.4* | 48.0 | 75.9* | 77.6* | 94.6* | 81.5* | 71.3*
CC(=C\c1ccccc1)/C=C1/SC(=S)N(CCC(=O)O)C1=O | 1.9 | . | 17.1 | 91.2* | 88.6* | 9.2 | 30.4 | 91.9* | 94.3* | 80.0* | 50.9*
CC(=O)N(/N=C1\Sc2ccccc2C1=O)c1ccc(C)cc1C | 69.7* | 25.1 | -52.9 | 87.0* | 83.4* | 40.5 | 6.0 | 65.3* | 37.6 | 15.3 | -1.4
CC1(C(=O)NS(=O)(=O)c2ccccc2Cl)CCN1C(=O)Cc1cc(F)ccc1F (stereo unspecified) | . | . | 11.6 | . | . | 5.6 | . | . | . | . | .
S=c1nc(-c2ccccc2)oc2c1CCCC2 | 88.1* | 24.1 | 20.1 | 92.1* | 74.7* | -3.7 | 35.6 | 48.3 | 62.6* | 41.0 | 54.2*
O=C(NCC(=O)N1CCN(Cc2c(F)cccc2Cl)CC1)c1cccc(Cl)c1 | -10.7 | . | 1.0 | -6.1 | -6.7 | 15.9 | . | . | . | . | .
NC(=O)c1ccc2c(=O)c(O)c(-c3cc(Cl)c(N)c(Cl)c3)[nH]c2c1 | -8.6 | . | -453.6 | -10.0 | 3.9 | -8.0 | . | . | . | . | .
Cc1c(NC(=O)c2ccc(NC(=O)C3CC3)cc2)cccc1C(=O)O | 56.8* | . | 8.2 | 53.4* | 27.0 | 4.0 | 47.9 | 43.5 | 76.9* | 14.6 | 34.8
COc1ccc(/C=C/C(=O)c2ccccc2O)cc1 | 67.1* | 22.7 | 11.3 | 81.1* | 64.1* | 13.3 | 88.2* | 84.2* | 83.7* | 34.9 | 46.1
NC(=O)c1c(NC(=O)c2ccccc2)sc2c1CCC2 | 12.1 | . | -126.2 | 57.2* | 40.8 | 14.1 | -5.4 | 14.7 | 83.0* | 41.6 | -0.4
Cn1c2ccccc2c(=O)c2cc(C#Cc3ccccn3)ccc21 | 81.9* | . | -464.8 | 87.9* | 83.4* | 23.9 | 19.1 | 30.6 | 19.8 | 49.7 | 8.1
O=C(Nc1cccc(Cl)c1)Nc1ccccc1C(=O)O | 99.9* | 21.3 | -217.3 | 99.3* | 96.6* | 22.3 | 98.3* | 101.0* | 104.0* | 99.3* | 99.6*
CC(C)Nc1ncnc2c1ncn2[C@H]1CN(CCN2CCOCC2)C[C@@H](CO)O1 | . | . | 14.6 | . | . | -9.8 | . | . | . | . | .
Nc1c(C(=O)O)cnc2c(-c3ccc(Cl)cc3)cnn12 | 100.2* | 34.2 | -401.2 | 95.4* | 97.6* | 20.5 | 52.3* | 100.2* | 103.3* | 98.2* | 96.4*
O=C(CSc1nnc(NC(=O)c2cccc(F)c2)s1)NCC1CCCO1 (stereo unspecified) | 1.9 | . | -20.7 | 0.0 | -0.4 | 35.6 | . | . | . | . | .
SMILES | SENP7 block | PPC-1+TRAIL kill | SENP8 block-1 | SENP6 block | SENP8 block-2 | TRAIL sens C8 | SENP8 confirm | SENP6 confirm | SENP7 confirm | Casp3 select | Luc interf
O=C(Nc1ccccc1)Nc1cccc(Cl)c1 | 55.4* | 17.5 | 14.8 | 59.7* | 34.9 | 0.9 | 58.3* | 58.5* | 85.9* | 43.6 | 70.7*
C/C(=N/N=C/c1ccc(N(C)C)cc1)c1ccccc1 | 101.2* | 17.5 | -42.6 | 96.8* | 97.7* | 55.9* | 3.1 | 80.3* | 101.2* | 67.2* | 26.4
CN(C)c1ccc(C=NNc2ccccn2)c(Cl)c1 | . | . | -474.5 | . | . | 5.5 | . | . | . | . | .
C=C(C)COc1ccc(-c2ncncc2-c2ccccc2OC)c(O)c1 | -6.1 | . | 12.4 | 1.7 | 84.6* | 14.2 | -1.5 | 6.0 | 1.8 | 0.5 | 1.1
O=C(Nc1cc(Cl)ccc1Cl)c1noc2c1CCCC2 | -0.4 | 22.2 | 18.8 | -10.5 | 3.2 | -1.9 | . | . | . | . | .
COc1ccccc1N/C=C/c1onc(C)c1[N+](=O)[O-] | 98.6* | 33.0 | 22.3 | 98.8* | 95.7* | 47.4 | 83.9* | 95.2* | 96.2* | 91.9* | 10.8
CCOC(=O)N1CCN(C(=O)C2CCC(=O)N(CCCc3ccccc3)C2)CC1 (stereo unspecified) | -4.9 | . | -0.4 | -0.4 | -5.3 | -2.9 | . | . | . | . | .
Cc1c(C(=O)N2CCCCC2C)sc2nc3n(c(=O)c12)CCC3 (stereo unspecified) | -1.7 | . | 14.3 | -1.6 | 0.5 | 12.2 | . | . | . | . | .
COc1ccc(C(=O)Nc2ccc3ccccc3n2)c(OC)c1OC | 86.3* | . | -37.1 | 82.4* | 66.4* | 83.0* | 58.0* | 46.5 | 56.7* | 45.0 | 5.3
CCOC(=O)C1=CN(Cc2ccco2)S(=O)(=O)N(CC)C1c1cccc(OC)c1 (stereo unspecified) | -0.5 | . | 6.2 | . | . | 1.9 | . | . | . | . | .
COc1ccc(C(=O)Nc2nc3ccc4nc(C)sc4c3s2)cc1 | -2.8 | 1.4 | -431.9 | -8.4 | 2.7 | 9.9 | . | . | . | . | .
CCN(CC)S(=O)(=O)c1cccc(N=NC2=C(O)CCCC2=O)c1 | 2.7 | -5.8 | 16.3 | 0.5 | -1.8 | 23.7 | . | . | . | . | .
